PubChem BioAssay AID1376 (SRMLSC, 2008)
Screen size: about 220,000 compounds; about 530 (0.24%) were called active. The entries come from a sample that favours actives as a whole. Measured potencies and affinities stand elsewhere. Values without a mark were called inactive. Cut-off read from the data, not from the text of the source: active = inhibition above about 13%; inconclusive = no clear call, values can overlap the other calls; inactive = below that.

What follows are molecules tested against Bifunctional protein GlmU (Mycobacterium tuberculosis (strain ATCC 25618 / H37Rv)) (UniProt P9WMN3) (assay: inhibition of mycobacterial GlmU enzyme – biochemical, glucosamine-1-phosphate acetyltransferase (AID 1376;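 note: 0% = complete reaction with vehicle and 100% = reaction without substrate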)). Conditions: M. tuberculosis GlmU acetyltransferase enzyme assay; stronger effect = higher value;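 tested at 30 µM in the primary screen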.
Sequence of Bifunctional protein GlmU (Mycobacterium tuberculosis (strain ATCC 25618 / H37Rv)) (P9WMN3 whole entry, looked up): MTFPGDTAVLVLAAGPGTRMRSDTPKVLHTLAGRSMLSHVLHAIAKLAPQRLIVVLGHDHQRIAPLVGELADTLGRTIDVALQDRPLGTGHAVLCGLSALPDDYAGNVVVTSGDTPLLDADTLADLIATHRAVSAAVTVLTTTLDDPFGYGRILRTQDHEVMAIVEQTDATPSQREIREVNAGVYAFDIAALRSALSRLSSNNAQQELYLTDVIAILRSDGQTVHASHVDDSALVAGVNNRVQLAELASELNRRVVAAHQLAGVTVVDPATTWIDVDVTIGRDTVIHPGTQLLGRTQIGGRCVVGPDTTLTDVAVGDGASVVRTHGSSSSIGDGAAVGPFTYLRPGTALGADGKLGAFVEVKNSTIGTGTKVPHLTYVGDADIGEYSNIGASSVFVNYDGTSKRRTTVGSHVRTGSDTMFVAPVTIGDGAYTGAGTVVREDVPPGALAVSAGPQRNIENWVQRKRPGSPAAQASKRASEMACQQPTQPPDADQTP

Compound	inhibition
CCCSC1=N/C(=C\c2ccc([N+](=O)[O-])o2)C(=O)S1	21.6% (active)
CCN=C1S/C(=C\c2cc(OCC)c(O)cc2Br)C(=O)N1CC	-1.66%
COc1ccccc1N1CCN(C(=O)/C=C/c2c(Cl)nc3ccccn23)CC1	1.7%
Cc1ccc(CNC(=O)CCS(=O)(=O)c2ccc(C)cc2)cc1	-0.32%
Cc1cc(C(=O)Nc2ccc(C)c(S(=O)(=O)N3CCOCC3)c2)c(C)o1	-1.51%
CC1=C(C/C(C)=C/c2ccccc2)/C(=C/CO)[C@@H]2OC(=O)O[C@]2(C)C12CC2	3.53%
CCOC(=O)C1(C)C=C(Nc2ccc(C)cc2)C(=O)N1c1ccc(C)cc1 (stereo unspecified)	-2.18%
CCCC(c1nnnn1CC(=O)OCC)N(Cc1cc2ccc(C)cc2[nH]c1=O)C1CCCC1 (stereo unspecified)	7.33%
CC(=O)c1cccc(NC(=O)C2CCCN(S(=O)(=O)c3cccc4cccnc34)C2)c1 (stereo unspecified)	13.1% (active)
COc1cc(/C=C2\CC/C(=C\c3cc(OC)c(OC)c(OC)c3)C2=O)cc(OC)c1OC	-2%
CCOC(=O)C1=C(C)C(c2ccc(OC)cc2)NC(=O)N1 (stereo unspecified)	-6.08%
CCOc1ccc(-n2c(C)nnc2SCC(=O)N(CC)CC)cc1	-6.69%
CC(C)NC1=C(Cl)C(=O)c2ccccc2C1=O	13.7% (active)
CCOc1cc(C2C(C(=O)OC)=C(C)N=C3SC(C)C(=O)N32)ccc1OC(C)=O (stereo unspecified)	-1.96%
Cc1ccc(CN2C(=O)N/C(=C\c3cccn3-c3cccc(C(=O)O)c3)C2=O)cc1	7.01%
COc1ccc(NC(=O)CCS(=O)(=O)c2ccc3c(c2)CCCN3C(C)=O)cc1	0.16%
Cc1ccc(NC(=O)CCC(=O)OC(C(=O)c2ccc(C)c(C)c2)c2ccccc2)c(C)c1 (stereo unspecified)	1.52%
S=c1[nH]nc(-c2ccncc2)n1/N=C/C=C/c1ccco1	13.6% (active)
Cc1[nH]oc(=O)c1N=Nc1c(Cl)cccc1Cl	1.64%
CCn1cc(CNCc2cn[nH]c2-c2cc3ccccc3o2)cn1	1.28%
Cc1ccc(NC(=O)CN2C(=O)N/C(=C/c3ccc(N4CCOCC4)cc3)C2=O)cc1	-5.18%

Compound	inhibition
CCc1ccccc1NC(=O)c1cccc(NC(=O)/C=C/c2ccco2)c1	-2.87%
COc1ccccc1CCc1nnc(CCC(=O)NC(C)Cc2ccsc2)o1 (stereo unspecified)	1.67%
CCCCN(CC)CCNC(=O)CN(C)S(=O)(=O)c1ccc2c(c1)c(=O)n(C)c(=O)n2C	20.9% (active)
CN(C(=O)COC(=O)c1n[nH]c2ccccc12)c1ccccc1	-0.77%
CC1Oc2ccccc2C=C1/C=N/Nc1ccc(C(=O)O)cc1 (stereo unspecified)	4.4%
O=C1CCCC(O)=C1N=Nc1ccc2c(c1)OCO2	1.81%
COc1cc2c(cc1OC)C(SC)=NC1(CCCC1)C2	2.45%
Cc1cc(NCC2CCCO2)n2c(nc3ccccc32)c1C#N (stereo unspecified)	12.8% (active)
COC(=O)c1ccccc1NC(=O)/C=C/c1ccco1	-3.26%
O=C1N/C(=C/c2cccn2-c2ccccc2)C(=O)N1Cc1ccc(F)cc1	1.54%
COc1cc(NC(=O)c2cccc(COCC(F)(F)C(F)F)c2)cc(OC)c1OC	-1.01%
Cc1[nH]c2ccccc2c1C(=O)COC(=O)CCS(=O)(=O)c1ccccc1Cl	0.91%
Cc1[nH]c(=O)[nH]c(=O)c1/C=N/NC(=O)[C@@H](NC(=O)OC(C)(C)C)C(C)C	-0.37%
CS(=O)(=O)N1CCC(C(=O)Nc2ccc(C(F)(F)F)cc2)CC1	-0.68%
CCOC(=O)C1CCN(C(=O)Nc2ccc3nc(-c4ccco4)c(-c4ccco4)nc3c2)CC1	11.1%
O=C1C=C(N2CCOCC2)C2(CCCCC2)O1	-4.46%
C=CCOc1c(CNc2cccc(C(=O)O)c2)cccc1OCC	17.6% (active)
Cc1ccc(/C=N/NC(=O)C(C)Oc2ccccc2[N+](=O)[O-])s1 (stereo unspecified)	-0.21%
O=C1NC(=O)N(Cc2ccc(F)cc2)C(=O)/C1=C\c1ccc([N+](=O)[O-])s1	6.15%
COC(=O)c1ccc(OCC(=O)c2ccccc2)cc1	2.96%
Cc1cc(/C=C2\C(=O)NC(=O)N(Cc3ccco3)C2=O)c(C)n1-c1ccc(C(=O)O)cc1	9.99%

Compound	inhibition
O=C(c1coc(=O)c(Br)c1)N1CCC(C(O)(c2ccccc2)c2ccccc2)CC1	-1.06%
CC(C)OC(=O)c1cccc(C(=O)Nc2cccc(NC(=O)c3cccc(C(=O)OC(C)C)n3)n2)n1	2.69%
COc1ccc(/C=N/N(Cc2ccccc2)c2ccccc2)cc1O	6.68%
O=C(NC(=S)NNC(=O)c1ccccc1F)c1cccnc1	3.92%
O=C1N=c2ccccc2=C1c1sc(NS(=O)(=O)Cc2ccccc2)nc1O	5.63%
CN(C)c1ncc(S(=O)(=O)c2ccccc2)c(-c2ccccc2Cl)n1	13.9% (active)
Clc1ccc(-c2nnc(-c3ccco3)nc2N2CCCCC2)cc1	-2.38%
O=c1/c(=C\c2cc([N+](=O)[O-])cc([N+](=O)[O-])c2O)sc2nc3ccccc3n12	33.8% (active)
Cc1nc2nc3c(cn2n1)C(=O)CC(c1ccccc1)C3 (stereo unspecified)	15% (active)
C/C(=N\NC(=O)c1ccc(F)cc1)c1cccc(NC(=O)c2ccco2)c1	1.13%
CCCOC(=O)C1C2C=CC(C3CC23)C1C(=O)OCC(=O)c1ccccc1 (stereo unspecified)	2.44%
CNc1ccc(/C=C(\C#N)c2ccccn2)cc1[N+](=O)[O-]	13.2% (active)
Cc1ccc(OCC(=O)Nc2ccc3c(c2)OCO3)c(C)c1	7.84%
CC(=O)Nc1ccc(OCC(O)CN2CCN(c3cccc(Cl)c3)CC2)cc1 (stereo unspecified)	-0.54%
O=C(Nc1ccc(F)cc1F)N1CCN(c2ncccn2)CC1	1.49%
COc1cc(NC(=O)c2cccs2)c(C(=O)OCC(=O)c2cc(C)n(-c3ccc(F)cc3)c2C)cc1OC	3.27%
Cc1cc(/C=N/NC(=O)c2cccc([N+](=O)[O-])c2)c(C)n1-c1ccccc1	-3.02%
COC(C[C@H]1O[C@@H]1C(=O)[C@H](C)OCc1ccccc1)OC	5.93%
Cc1ccc(NC(=O)CN2C(=O)S/C(=C\c3cccn3-c3cccc(C(=O)O)c3)C2=O)cc1C	6.74%
